HCMV antiviral: inhibitors of human cytomegalovirus; AID 1259415; 410,000 tested, 4.5% active; activity change, negative = inhibition, % at 57.5 µM; HFF cells, HCMV-luciferase reporter, 72 h; stronger effect = lower value; in the data active = activity change below about -60%; inconclusive = no clear call, values can overlap the other calls; inactive = above about -39%; also: % is scaled to controls: 0 for no effect and ±100 for the full control effect
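Human foreskin fibroblasts infected with luciferase-reporter HCMV at MOI 1 PFU/cell, compounds at two doses. Luciferase measured 72 h post infection; normalized to buffer-only basal and Salinomycin (10uM) controls.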
Pf growth 48h: P. falciparum growth inhibition at 48 hours (one generation); P. falciparum luciferase growth in erythrocytes, 48 h; Potency, µM (titrated, usually from 28.7 µM), inactives show at the highest dose activity change, negative = inhibition, most hits filed as inhibitors; 310,000 tested, 5.9% active; also: potency is read from the fitted curve at half-maximal effect; % is scaled to controls: 0 for no effect and ±100 for the full control effect
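Erythrocytes infected with P. falciparum carrying an integrated firefly luciferase reporter (2% hematocrit, 0.1% parasitemia final) were exposed to compounds in RPMI 1640 with 0.5% Albumax at 37 C, 5% CO2. Growth inhibition was scored as reduced luminescence.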
Pf growth 96h: P. falciparum growth inhibition at 96 hour, primary screen for plastid delayed-death inhibitors | 320,000 tested, 6.9% active | Potency, µM (doses to about 28.7 µM), for the others: at the highest dose activity change, negative = inhibition, usual class: inhibitors | AID 504834 | P. falciparum luciferase reporter growth, 96 h; also: potency is read from the fitted curve at half-maximal effect; % is scaled to controls: 0 for no effect and ±100 for the full control effect
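Erythrocytes infected with luciferase-expressing P. falciparum were dispensed at 2% hematocrit and 0.05% parasitemia (final), then incubated with compounds 96 hours at 37 C in 5% CO2. Luminescence after detection reagent addition reported growth.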
HCV inhibitor: blocks hepatitis C virus. Huh7.5.1 HCVcc-Cre infection, luciferase reporter, 44 h. Potency, µM (series often up to 41.8 µM), without a hit: at the highest dose activity change, negative = inhibition, most hits filed as inhibitors. 340,000 tested, 3.4% active. AID 651820; also: potency is read from the fitted curve at half-maximal effect; % is scaled to controls: 0 for no effect and ±100 for the full control effect
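Compounds are dispensed onto cells plated 4 h earlier at 1,000 per well, with HCVcc-Cre virus (about 0.5 moi) added next. Following 44 h of culture, luminescent signal is measured for 15 sec after 15 min with substrate at room temperature.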
Cycloheximide cs: counter-screen hit for Shiga toxin inhibitors, cycloheximide; 300,000 tested, 12% active; AID 2314; max response, %; cell reporter, cycloheximide protein synthesis inhibition counterscreen; in the data active = max response mostly above about 13%, no sharp cut-off; inactive = mostly below about 14%; also: read at 38.3 µM for the half of the compounds with a filed dose; 0% is about no effect
Shiga inhibitor: Shiga toxin inhibition; Vero cells, Shiga toxin protein synthesis inhibition reporter; inhibition, % at 38.7 µM; 290,000 tested, 9.2% active; AID 2315; in the data active = inhibition mostly above about 28%, no sharp cut-off; inactive = mostly below about 43%; also: 0% is about no effect
The depositor's hits bear a star; i = inactive; ? = inconclusive; . = no result shown. The list is not random: actives were taken first. Their share in the collection is about 21%. Unless noted, calls follow the shape of the dose curve; as a rule, active = well fitted inhibition curve with a large enough effect; inconclusive = small, poorly fitted or top-dose-only effect, or another doubt; inactive = no such curve, though single readings can be large or run the other way.

SMILES	HCMV antiviral	Pf growth 48h	Pf growth 96h	HCV inhibitor	Cycloheximide cs	Shiga inhibitor
Cc1cc2ccccc2n1CCNC(=O)Cc1cccc2ccccc12	34	?	?	6.3µM*	1	3
COCCCn1c(=O)/c(=C\c2ccccc2OC(F)F)s/c1=C(/C#N)C(=O)NC(C)C	8	-6%	14%	12%	6	-9
COCC(C)n1c(C)cc(C(=O)COc2ccc(N(C)S(=O)(=O)c3ccc(NC(C)=O)cc3)cc2)c1C (configuration not stated)	-31	4.7µM*	1.3µM*	?	.	.
CCCCOc1ccc(CSCCN)cc1Cl	-3	37%	0%	?	23*	73*
CCc1ccc(NC(=O)COc2ccc3c(c2)OCO3)cc1	41	28%	-12%	-14%	31*	42*
O=C1c2ccccc2NC(c2ccco2)N1/N=C/c1ccco1 (configuration not stated)	31	60%	-20%	-7%	32*	71
CC(NC(=O)CSc1n[nH]c(-c2ccccc2Cl)n1)c1nc2ccccc2n1C (configuration not stated)	-12	.	.	.	.	.
CC(C)n1ncc2c(C(=O)NCCc3ccc(F)cc3)cc(C3CC3)nc21	-35	9.3µM*	?	?	.	.
O=C(O)CCC(=O)N1CCc2cc(S(=O)(=O)NCc3ccc(Cl)cc3)ccc21	36	10%	12µM*	8%	-4	1
N#C/C(=C\c1ccccc1Br)C(=O)NC1CC1	10	-18%	1.5µM*	27%	-3	-10
O=C(CS(=O)(=O)Cc1ccccc1)Nc1ccccn1	-102*	28%	23%	-6%	-2	-3
O=C(COc1ccc(Br)cc1)N1CCC(c2ccccc2)C1 (configuration not stated)	29	-2%	-1%	-10%	23*	75
O=C(CCN1C(=O)/C(=C/c2ccc(F)cc2)SC1=S)NCCc1ccc(O)cc1	?	-24%	84%	14%	-2	-14
Cc1ccc(-c2nc3sc4c(c3c(=O)n2N)CC(C)(C)OC4)cc1	9	9%	.	-12%	12	15
Cn1ccnc1C(OC(=O)c1ccc(Cl)cc1)C(F)(F)F (configuration not stated)	-22	1%	-3%	-25%	4	-9
CC(C)(C)C(=O)OCc1cc(=O)n2nc(C3CC3)sc2n1	7	.	.	.	.	.
O=C(/C=C/NNC(=O)c1ccccc1)c1ccc([N+](=O)[O-])cc1	-98*	57%	?	3.5µM*	38*	87*
Nc1nc2ccccc2n1C(=O)c1ccco1	126	232%	?	15%	55*	90*
Cc1ccc2c(c1)C(c1ccc(F)cc1)N(C(=O)c1cccc(C(F)(F)F)c1)CC(=O)N2 (configuration not stated)	-107*	.	.	.	.	.
CC(C)(C)NC(=O)NC(=O)COC(=O)c1cccc(OC(F)F)c1	-35	2%	-6%	4%	-1	-8
COC(=O)c1ccc(CSc2nc3ccccc3o2)cc1	58	181%	57%	1%	30*	55*
Cc1ccc(C(=O)C2CCNCC2)cc1	39	?	.	8%	18	25
O=C(O)C1CCCCC1C(=O)Nc1nc(-c2cccs2)cs1 (configuration not stated)	-4	-7%	-12%	-1%	-4	15
CC1(CCc2ccccc2)NC(=S)N(c2ccc(Cl)cc2)N1 (configuration not stated)	-25	83%	49%	7%	36*	59*
O=C(Nc1ccc2c(c1)OCCO2)C1CCCN(S(=O)(=O)c2cccs2)C1 (configuration not stated)	.	7%	.	?	-2	-7
SMILES	HCMV antiviral	Pf growth 48h	Pf growth 96h	HCV inhibitor	Cycloheximide cs	Shiga inhibitor
COc1ccccc1N1CCN(C(=O)C2CCN(S(=O)(=O)c3ccc4c(c3)CC(C)N4C(=O)C3CC3)CC2)CC1 (configuration not stated)	-18	?	0%	?	-1	-4
O=C(CN(Cc1ccc(Br)cc1)S(=O)(=O)c1ccccc1)NCc1ccccn1	-14	8%	214%	7%	0	-29
COc1cccc(NC(=O)C(=O)N2CCOCC2)c1	48	i	1%	-8%	41*	50*
C=CCn1c(C)nnc1SCC(=O)Nc1oc(C)c2c(C)n[nH]c(=O)c12	-15	17%	1%	2%	.	.
CC1Sc2ccc(S(=O)(=O)CCC(=O)NCc3cccs3)cc2NC1=O (configuration not stated)	55	-6%	?	5%	-9	14
CCCCc1c(C)c(C#N)c2[nH]c3ccccc3n2c1=O	-73*	?	.	-17%	2	18

Screening results: PubChem BioAssay, National Center for Advancing Translational Sciences (NCATS)
